Results published in PubChem BioAssay (Tox21).
Where “and” joins values, the source holds several entries; their conditions need not be identical. Equal values may be shown once. Results filed as inconclusive are left out. Where a call stands in place of a potency, no number is given. More than one record can exist for a structure, and the calls need not agree. Calls of active or inactive are those of the source. No rule for the calls is given here.

assay: qHTS assay to identify small molecule antagonists of the estrogen related receptor signaling pathway with the pleiotropic PPARgamma coactivator (PGC) from Tox21 10K library (AID 1224841); details: PGC/ERR reporter cell line, ONE-Glo luciferase, 18 h; series mostly up to 92.4 µM; also: actives are mostly falling curves and most rising ones were filed inactive; nearly all actives have a fitted effect of over 50% in size
Source text: U.S. Tox21 Program National Center for Advancing Translational Sciences [NCATS] NIH Chemical Genomics Center [NCGC] U.S. Environmental Protection Agency [EPA] National Institutes of Environmental Health Sciences [NIEHS] National Toxicology Program [NTP] U.S. Food and Drug Administration [FDA] Tox21 Assay Overview: Estrogen related receptors (ERRs), the first orphan nuclear receptors discovered, play an important role in the control of cellular energy metabolism. ERRs are required for high-energy production in response to the environmental challenges. The pleiotropic PPARgamma coactivator (PGC) is a major partner of ERR and a key regulator in energy homeostasis. Together they have been implicated in the etiology of metabolic disorders such as Type 2 diabetes and metabolic syndrome. ERR-alpha was also identified as an adverse marker for breast cancer progression; ERR-alpha-positive tumors have a poor prognosis. To screen and to identify environmental compounds that perturb the ERR and PGC/ERR signaling pathways could provide valuable information for potential therapeutic or preventive measures in the treatment of metabolic disease. For identifying PGC/ERR antagonists, PGC/ERR cell line (provided by NTP) has been used to screen Tox21 10K library.
Tox21 Assay Protocol Summary: The PGC/ERR cells were dispensed at 2,000 cells/5 ul/well in 1536-well white plates using a Multidrop dispenser. After the assay plates were incubated at a 37 C/5% CO2 incubator for 6 hours, 23 nL of compounds dissolved in DMSO, positive and negative controls or DMSO only was transferred to the assay plate by a pin tool. The plates were incubated at 37 C for 18 hours. 4 ul/well of One-Glo reagent was added into the assay plates using a Flying Reagent Dispenser. After 30-minute incubation at room temperature, the luminescence intensity in the plates was measured using a ViewLux plate reader.
Potency is read from the fitted curve at half-maximal effect.

| Compound | Potency |
| --- | --- |
| CCCCCCCCCCCCCCCO | 69.1 µM (active) and inactive |
| O=C(O)c1ccccc1C(c1ccc(O)cc1)c1ccc(O)cc1 | inactive |
| CCC(O)OCCCOC (configuration not stated) | inactive |
| Nc1cc([N+](=O)[O-])ccc1O | inactive |
| COc1ccc(Nc2ccccc2)c(C)c1 | inactive |
| C=C(C)C(=O)O[C@H]1C[C@@H]2CC[C@@]1(C)C2(C)C | 60.8 µM (active) and inactive |
| CSCCC=O | inactive |
| OCC(CO)(CBr)CBr | inactive |
| CCCCC(CC)COC(=O)C(C#N)=C(c1ccccc1)c1ccccc1 (configuration not stated) | inactive |
| Cc1cccnc1 | inactive |
| N[C@@H](Cc1cc(I)c(Oc2cc(I)c(O)c(I)c2)c(I)c1)C(=O)O | inactive |
| CCC(O)OC(O)CC (configuration not stated) | inactive |
| O=c1[nH]nnc2ccccc12 | inactive |
| Cc1cccc(O)c1 | inactive |
| CCCCCCCCCCCCc1ccccc1 | inactive |
| ON=C1CCCCC1 | inactive |
| O=P(OC(CCl)CCl)(OC(CCl)CCl)OC(CCl)CCl | 54.2 µM (active) and 54.5 µM (active) |
| COS(C)(=O)=O | 35.7 µM (active) and inactive |
| CC(C)(N)CO | inactive |

| Compound | Potency |
| --- | --- |
| c1ccc2c(c1)ccc1ccccc12 | inactive |
| CC(C)CC(=O)CC(C)C | inactive |
| CC(=O)CC(=O)Nc1ccccc1C | inactive |
| Fc1ccc(Br)cc1 | inactive |
| CCc1cccc(C)c1N | inactive |
| CCCCC(CC)COC(=O)CS (configuration not stated) | inactive |
| CC[C@H](C)C(=O)O[C@H]1C[C@@H](C)C=C2C=C[C@H](C)[C@H](CC[C@@H]3C[C@@H](O)CC(=O)O3)[C@H]21 | inactive |
| OC[C@H]1O[C@@](CO)(O[C@H]2O[C@H](CO)[C@@H](O)[C@H](O)[C@H]2O)[C@@H](O)[C@@H]1O | inactive |
| O=C(Oc1ccccc1)c1ccccc1 | inactive |
| O=C(O)CCCC[C@@H]1SC[C@@H]2NC(=O)N[C@@H]21 | inactive |
| CN(C)CCCN | inactive |
| Nc1ccccc1[N+](=O)[O-] | inactive |
| O=C(CC(C(=O)OC1CCCCC1)S(=O)(=O)O)OC1CCCCC1 (configuration not stated) | inactive |
| C[C@H]1C[C@@H]2[C@H]([C@@H](O)C[C@@]3(C)[C@H]2CC[C@]3(O)C(=O)CO)[C@@]2(C)C=CC(=O)C=C12 | inactive |
| CN(C)CCOCCN(C)C | inactive |
| OCCOCCOCCO | inactive |
| COCCCOc1ccnc(CS(=O)c2nc3ccccc3[nH]2)c1C (configuration not stated) | inactive |
| CC1=C(C)S(=O)(=O)CCS1(=O)=O | inactive |
